# In the library only some 6.1% were active in any assay of this set; here they are far more common.
# ATXN viability = reduces viability in counter-screen for ATXN expression inhibitors; 400,000 compounds, 0.49% hits; Potency, µM (series often up to 56.7 µM), actives largely listed as cytotoxic; S2 cells (HEK-293 line with an ATXN2-luciferase reporter) viability, CellTiter-Fluor protease fluorescence, 24 h; also: nearly all actives have a fitted effect of over 40% in size
# HepG2 tox = HepG2 cytotoxicity, counter-screen for TGF-b inhibitors; Potency, µM (titrated, usually from 46.1 µM), for the others: top-dose activity change, negative = cytotoxicity, actives largely listed as cytotoxic; HepG2 CAGA-GFP viability, ATP luminescence, 18 h; 410,000 compounds, 0.76% hits
#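 CellTiter-Glo luminescence gave cytotoxicity after 18 hours at 37 degrees C. The cells were HepG2 CAGA-GFP in 1% FBS DMEM, stimulated with 500 pg/mL TGF-beta after compound addition. %Activity was normalised to no-cell wells (complete cell-killing) and DMSO (no toxicity), and curves were fitted and classified.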
# RORg inh = blocks mouse ROR gamma transcriptional activity; P51450; Drosophila S2 Gal4-RORgamma UAS-luciferase reporter, 20 h; Potency, µM (titrated, usually from 53.6 µM), without a hit: top-dose activity change, negative = inhibition, most hits filed as inhibitors; 310,000 compounds, 5.4% hits; AID 2551; also: % is scaled to controls: 0 for no effect and ±100 for the full control effect; nearly all actives have a fitted effect of over 60% in size
# Target sequence (P51450 whole entry, looked up, the tested form may be a part): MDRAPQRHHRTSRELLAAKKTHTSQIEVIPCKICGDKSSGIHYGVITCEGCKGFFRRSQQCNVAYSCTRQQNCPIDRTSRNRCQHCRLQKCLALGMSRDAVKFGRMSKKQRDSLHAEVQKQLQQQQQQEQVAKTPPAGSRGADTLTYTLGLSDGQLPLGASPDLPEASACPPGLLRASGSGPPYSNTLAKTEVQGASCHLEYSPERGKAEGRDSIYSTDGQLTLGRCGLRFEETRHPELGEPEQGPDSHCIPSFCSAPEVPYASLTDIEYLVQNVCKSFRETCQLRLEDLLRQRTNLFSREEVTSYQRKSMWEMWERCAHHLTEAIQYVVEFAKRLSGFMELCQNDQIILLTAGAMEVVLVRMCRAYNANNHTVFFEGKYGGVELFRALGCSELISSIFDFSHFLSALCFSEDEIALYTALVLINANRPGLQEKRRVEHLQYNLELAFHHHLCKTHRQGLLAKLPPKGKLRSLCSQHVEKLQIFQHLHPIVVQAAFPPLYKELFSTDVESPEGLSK
#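 Stably transfected Drosophila Schneider cells are the test system, with ROR gamma fused to Gal4 and luciferase under UAS control; luminescence is read after 20 hr of 700 uM copper sulfate induction at ambient temperature.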
# TGFb inhibitor = TGF-b pathway inhibition | 410,000 compounds, 1.2% hits | HepG2 CAGA-GFP TGF-b/SMAD3 reporter, GFP fluorescence, 18 h; TGF-beta stimulated, 500 pg/mL final | Potency, µM (highest dose often 46.1 µM), for inactives: top-dose activity, negative = inhibition, usual class: inhibitors; also: % is scaled to controls: 0 for no effect and ±100 for the full control effect; nearly all actives have a fitted effect of over 65% in size
#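 HEPG2 CAGA-GFP reporter cells (1000/well, DMEM with 1% FBS) received compounds, then recombinant TGF-beta at 500 pg/mL final for 18 hours at 37 degrees C. Per-cell GFP summed per well was normalised to unstimulated and stimulated DMSO controls before curve fitting.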
# ATXN2 expr inh = reduces ATXN2 reporter expression in HEK-293 cells; HEK-293 ATXN2-luciferase reporter, luminescence, 24 h; Potency, µM (doses to about 57 µM), without a hit: top-dose activity change, negative = inhibition, most hits filed as inhibitors; 360,000 compounds, 0.72% hits; AID 1745845; also: % is scaled to controls: 0 for no effect and ±100 for the full control effect; nearly all actives have a fitted effect of over 55% in size
#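 qHTS (up to 57 uM final) was run with 24 h compound exposure of reporter cells at 37 °C. Each well was multiplexed: SteadyGlo luminescence measured ATXN2-luciferase expression after a fluorogenic Gly-Phe-AFC viability readout (25 uM final).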
# Gal4-VP16 FLuc = inhibits Gal4-VP16 luciferase reporter, ROR gamma counter-screen | 310,000 compounds, 3.5% hits | Potency, µM (doses to about 53.6 µM), without a hit: at the highest dose activity, negative = inhibition, usual class: inhibitors | Drosophila S2 Gal4-VP16 UAS-luciferase, luminescence, 20 h;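 also: Gal4-VP16 expression switched on by copper sulfate through the metallothionein promoter; % is scaled to controls: 0 for no effect and ±100 for the full control effect; nearly all actives have a fitted effect of over 50% in size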
# An asterisk follows results filed as active; i = inactive; ? = inconclusive; · = no result given; ! = a repeat was not active; [ ] = another dose, or the depositor's remark. Calls follow the shape of the dose curve; as a rule, active = well fitted curve in the direction sought with a large enough effect; inconclusive = small, poorly fitted or top-dose-only effect, or another doubt; inactive = no such curve, though single readings can be large; an effect the other way counts as inactive or inconclusive. Potency is read from the fitted curve at half-maximal effect.
SMILES,ATXN viability,HepG2 tox,RORg inh,TGFb inhibitor,ATXN2 expr inh,Gal4-VP16 FLuc
Cc1oc2c(c1C(=O)Nc1cccc(Br)c1)C1=NCCN1C=N2,i,-21%,·,3%,-4%,·
CC(=O)Nc1nnc(-c2ccc(Cl)s2)o1,i,-41%,3.5µM*,6%,9%,5.6µM*
COc1ccc(/C=C2/SC(=S)NC2=O)cc1OCc1ccccc1,?,-40%,?,-2%,-18%,18µM*
Cc1ccccc1NC(=O)C(=O)NCC1(c2ccccc2)CCCC1,·,5%,·,?,·,·
CC(C)C(=O)NC(c1ccc(N(C)C)cc1)c1ccc2cccnc2c1O (centres undefined),·,6%,·,?,·,·
COCCNC(=O)c1cc2sc3ccccc3c2s1,i,-11%,-17%,12%,34%,-13%
S=C(Nc1ccc(Cl)c(Cl)c1)N1CCN(c2ccccn2)CC1,i,7%,-28%[1.91 µM],-21%,5%,-9%
Cc1cc(C)nc(Nc2nc3ccccc3s2)n1,i,-1%,?,2%,48%,6%
CCn1c(C)nc2cc(C(=O)OC)ccc21,i,11%,21%,22%,2%,1%
COc1ccc(CN2CCN(c3ccc(F)cc3)CC2)c(OC)c1OC,i,19%,?,10%,-22%,-16%
CC(C)c1ccc(NC(=O)c2ccc3c(c2)C(=O)N(Cc2cccnc2)C3=O)cc1,i,-42%,?,?,-16%,18µM*
CCOc1ccc(OCC)c(NC(=O)c2cnc3c(-c4ccccc4)c(C)nn3c2C)c1,·,6%,·,13%,·,·
O=C(COC(=O)COc1ccccc1)Nc1ncc([N+](=O)[O-])s1,i,3%,·,-5%,11%,·
CC1CC(=S)Nc2ccccc2S1 (centres undefined),i,-5%,?,1%,7%,4µM*
O=C(Nc1nnc(-c2ccc(Br)cc2)o1)c1ccco1,i,0%,·,1%,1%,·
O=c1c(Cl)c(NCCCO)cnn1-c1nc2ccccc2[nH]1,?,-55%,5µM*,0%,?,3.5µM*
COc1ccc(C(CCNCc2ccc(N(C)C)cc2)c2ccccc2)cc1 (centres undefined),22µM*,-186%,-16%,?,?,5%
Cc1ccc(C(=O)Nc2ccc3c(c2)CCC3)o1,i,-34%,?,-7%,50%,13µM*
CCCN(CCC)CCCNC(=O)Cn1cnc2onc(-c3ccc(F)cc3)c2c1=O,i,-41%,·,-16%,-13%,·
Cn1c(=O)c2c(nc(NCc3ccc4c(c3)OCO4)n2Cc2ccc(F)cc2)n(C)c1=O,·,-21%,-37%,?,·,10µM*
COC(=O)c1cc(NC(=O)Nc2cccc(Cl)c2)ccc1Cl,i,-90%,?,16µM*,?,?
Cn1cc(Cl)c(-c2n[nH]c(=S)n2-c2ccccc2)n1,i,0%,-40%,?,-7%,-6%
CCCn1c(N)c(C(=S)NC(=O)C2CC2)c(=O)n(C)c1=O,i,5%,3.5µM*,-2%,0%,4µM*
CCCCCCCOC(=O)C[N+](C)(C)CCOC1CC2CCC1(C)C2(C)C (centres undefined),?,18µM*,?,?,35µM*,13µM*
COc1cc(OC)c(OC)cc1CCC(C)NCCC(c1ccccc1)c1ccccc1 (centres undefined),16µM*,11µM*,-22%,14µM*,·,-3%
SMILES,ATXN viability,HepG2 tox,RORg inh,TGFb inhibitor,ATXN2 expr inh,Gal4-VP16 FLuc
CCC(=O)Nc1cc2nn(-c3ccc(OC)cc3)nc2cc1C,i,-52%,?,-2%,?,?
COc1ccc(C(CCNCc2ccc(OC)c(OC)c2)c2ccc(F)cc2)cc1 (centres undefined),i,-24%,-2%,0%,-1%,-4%
COc1ccc(N/C=C2\CCc3ccccc3C2=O)cc1,i,11µM*,8.9µM*,-30%,-55%,?
COc1cc(C(=O)O/N=C2\C=CC(=O)C=C2C)cc(OC)c1OC,i,0%,7.1µM*,-11%,-9%,4µM*
Cc1cccc(NC(=O)CSc2c(C)cnc3c2c(=O)n(C)c(=O)n3C)c1C,?,7%,·,25%,-3%,·
O=C(Nc1ccc(-c2csc(Nc3ccccc3)n2)cc1)c1cc([N+](=O)[O-])cc(C(F)(F)F)c1,13µM*,-13%,?,?,?,-8%
CC1=C(C(=O)N(C)C)CC(CC(=O)NCCCCc2ccccc2)C(=O)N1Cc1ccc(C(C)(C)C)cc1 (centres undefined),?,-22%,·,?,?,·
COc1cc(NS(=O)(=O)c2ccc(NC(=O)C(C)Oc3ccc(Cl)cc3Cl)cc2)nc(OC)n1 (centres undefined),i,-32%,·,?,-7%,·
Cc1ccc(Cl)cc1NC(=O)Cn1c(=O)cc(C)c2c(C)nn(C)c21,i,6%,·,-1%,-17%,·
CN(C)c1ccc(-c2nc3ccccn3c2/N=C/c2ccc(Br)cc2)cc1,i,-55%,7.1µM*,-2%,?,8.9µM*
Cc1ccc(/C=N/Nc2nncn2N)cc1,i,i,?,11µM*,-12%,13µM*
COc1ccccc1C(=O)N[C@@H]1c2ccccc2C2(CCN(Cc3cnn(C)c3C)CC2)[C@H]1O,i,·,·,·,·,·
C=CCn1c(CSc2ccccc2[N+](=O)[O-])n[nH]c1=S,i,-6%,-41%,-11%,11%,-18%
O=C(NC(=S)N1CCN(c2ccc([N+](=O)[O-])cc2)CC1)c1ccccc1Cl,i,-23%,0.45µM*,-12%,-30%,1.4µM*
COC(=O)c1ccc(/C=C2\SC(=S)N(CCCC(=O)N3CCOCC3)C2=O)cc1,i,-3%,·,2%,12%,·
Cn1cccc1/C=C1\SC(=S)N(NC(=O)c2ccc(F)cc2)C1=O,i,0%,30%,-10%,-24%,16µM*
N#C/C(=C\c1cccc(NC(=O)c2ccccc2Cl)c1)C(=O)NCCc1ccccc1,i,11µM*,?,?,-37%,?
CC(C)n1nc(C(=O)NNC(=O)c2ccncc2)c2ccccc2c1=O,i,-2%,·,-2%,-13%,·
CCOC(=O)c1nnc(-c2ccc(C)cc2)nc1Oc1ccc(Cl)cc1Cl,i,-5%,-27%,?,-9%,?
O=C1C(c2ccccc2)NC(=S)N1C1CCCCC1 (centres undefined),i,-11%,-37%,-17%,·,4%
COc1ccc(/C=N/Nc2ncc(C(F)(F)F)cc2Cl)c(OC)c1OC,i,-12%,2.8µM*,-5%,-9%,7.9µM*
CCOc1cc2[nH]c(=S)n(CC3CCCN3CC)c(=O)c2cc1OCC (centres undefined),i,-17%,10µM*,0%,-4%,3%
NS(=O)(=O)c1ccc(CNS(=O)(=O)c2cccc3nonc23)cc1,i,6.3µM*,3%,0%,11%,-5%
S=c1[nH]cnc2scc(-c3ccc(Cl)cc3)c12,i,-14%,0.45µM*,-22%,-31%,1µM*
CCOC(=O)Cc1cc(=O)n2[nH]cc(-c3ccc(Cl)cc3)c2n1,i,-28%,11µM*,3%,12%,?
